Source: PubChem BioAssay (NCI)
The panel holds about 83,000 compounds, 20% with a hit somewhere; the sample as a whole holds those more often.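 Plates (96-well) were seeded with cells, treated with compound at one concentration, and incubated for 48 hours before percent growth was determined.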 A number with no mark means an inactive call. The source made the active and inactive calls. How the source made its calls: active means growth percent below 10; inactive means the rest.

tested on: 786-0 renal; test: NCI-60 one-dose screen, 48 h (100 = growth as untreated, 0 = no growth, -100 = all killed); conditions: 10 µM unless noted

| Structure (SMILES) | growth |
| --- | --- |
| COc1cc(-c2nc3sccn3c2-c2ccnc(NCCNS(=O)(=O)c3ccc(Cl)cc3)n2)ccc1F | 61.8% |
| CCCn1cnc2c(c1=N)C(c1ccc(F)cc1)c1sc3c(F)cccc3c1O2 (stereo not given) | 40.9% |
| C#CCNC(=O)[C@]1(C)CCC[C@@]2(C)[C@H]1CC=C1C=C(C(C)C)CC[C@@H]12 | 96.8% |
| N[C@H]1CCC[C@@H]1NCCCCN1C(=O)c2cccc3cc([N+](=O)[O-])cc(c23)C1=O | 31% |
| CC1C=CC(OC(=O)C(C)(O)CCC(O)(C(=O)OC2CC(O)C(C(C)C)CC2(C)O)C(C)C)(C(C)C)CC1 (stereo not given) | -88.5% [4.63 µM] (active) |
| C=CC(=O)Nc1ccc(Nc2nccc(-c3ccc(N4CCCC4)c(C#N)c3)n2)cc1 | -67.4% (active) |
| CC(=O)OC(c1ccccc1)C1CCOC1=O (stereo not given) | 94.8% |
| COC(=O)CCC/C=C\C[C@H]1C=CC(=O)/C1=C/C[C@@H](O)C/C=C\CC(F)(F)F | -39.5% (active) |
| N#CC1=C(N)Oc2ccc3ccccc3c2C1c1ccc([N+](=O)[O-])cc1 (stereo not given) | 88.1% |
| COc1cc(-c2nc3c(ncc4ccc(=O)n(-c5ccccc5)c43)s2)cc(OC)c1OC | 46.7% |
| Cc1ccc(-c2csc(N(C(=O)N3CCN(c4cc5c(cc4F)c(=O)c(C(=O)O)cn5C4CC4)CC3)c3ccccc3)n2)cc1 | 4.6% (active) |
| O=c1cc(-c2ccccc2)[nH]c2ncc(-c3ccc(F)cc3)n12 | 79.5% |
| COc1cc(-c2nc3cc(Cl)c(Cl)cc3[nH]2)ccc1OCC(=O)N=Nc1c(O)[nH]c2ccc(Cl)cc12 | 2.74% (active) |
| NC(=O)c1c(NC(=O)c2cccs2)sc2c1CCC(=O)C2 | 76% |
| O=C(Oc1ccc(CCl)cc1)c1ccccc1 | -92.5% (active) |
| O=C(Cc1ccc(/C=C/C(=O)c2ncc[nH]2)cc1)Nc1cc(C(F)(F)F)cc(C(F)(F)F)c1 | 52.2% |
| Nc1ncnc2c1N=C(c1ccc3c(c1)OCO3)CC(c1cccc(Nc3ccnc4cc(C(F)(F)F)ccc34)c1)N2 (stereo not given) | 82.5% |
| COc1cccc(/C=N/NC(=O)c2ccccc2N2CCCC2)c1O | 53.4% |
| CCNc1ccc(-c2nc3ccccc3n3cccc23)cc1 | 86% |
| CN(C)CCCNC(=O)c1cncnc1Nc1ccc(OCc2cccc(F)c2)c(Cl)c1 | -78.7% (active) |
| O=C(NC1CC(F)C1)c1cc2cccnc2n1-c1ccc(Cl)c(Cl)c1 (stereo not given) | 95.2% |
| CN1CCN(c2ccc3nc4c(nc3c2C(F)(F)F)C(=O)c2ncccc2C4=O)CC1 | 36.7% |
| Cc1ccc(N2C(=O)CCC2=O)cc1 | 97.4% |
| CCN1C(=O)N(CC)C2C1NN=c1s/c(=C3\C(=O)N(CCC(C)C)c4ccccc43)c(=O)n12 (stereo not given) | 29.1% |
| CN(Cc1cnc2nc(N)nc(N)c2n1)c1ccc(C(=O)NC(CCC(=O)O)C(=O)O)cc1Br (stereo not given) | 15.8% |
